Test results: the supplement of paper PMC3545927
This is one part of the list. The true hit rate is not given.

B1: HC2157 (peptide)
chain: CASVVTSTWVAGNASASA
B2: HC1357 (peptide)
chain: CAGEPGDPDLAGNASASA
B3: HC2308 (peptide)
chain: CAWVPCHRPSAGNASASA
B4: HC2392 (peptide)
chain: CAEVPCHRESAGNASASA
B5: HC892 (peptide)
chain: CADFSLDPTFAGNASASA
B6: HC845 (peptide)
chain: CATTGEIPFYAGNASASA
B7: HC1535 (peptide)
chain: CAVQEDAASLAGNASASA
B8: HC296 (peptide)
chain: CALCSALYVGAGNASASA
B9: HC1687 (peptide)
chain: CAMFECSQHLAGNASASA
B10: HC87 (peptide)
chain: CAVVCWSMSYAGNASASA
B11: FS-1162 (peptide)
chain: CARSQRSWRLAGNASASA
B12: FS-881 (peptide)
chain: CATPRRQKRLAGNASASA
B13: FS-602 (peptide)
chain: CAKHNRPRRDAGNASASA
B14: FS-472 (peptide)
chain: CAPGPRPRRDAGNASASA
B15: HC1566 (peptide)
chain: CAPLARAAWEAGNASASA
B16: FS-789 (peptide)
chain: CAGSRRPRRDAGNASASA
B17: FS-1045 (peptide)
chain: CAPEPREQRDAGNASASA
B18: FS-3090 (peptide)
chain: CARSPRPRGDAGNASASA
B19: FS-167 (peptide)
chain: CAGSRRWGRYAGNASASA
B20: FS-556 (peptide)
chain: CAPLARPRRDAGNASASA
B21: HC1686 (peptide)
chain: CAMMECSQHLAGNASASA
B22: HC143 (peptide)
chain: CAEVVTVTWVAGNASASA
B23: HC1597 (peptide)
chain: CASIEPLDLPAGNASASA
B24: FS-3004 (peptide)
chain: CARNFRFLSSAGNASASA
B25: HC717 (peptide)
chain: CAAPQGSRSLAGNASASA
B26: FS-3061 (peptide)
chain: CARRRRARSSAGNASASA
B27: FS-3263 (peptide)
chain: CARRRRSRSSAGNASASA
B28: FS-1924 (peptide)
chain: CARRWRSLRPAGNASASA
B29: FS-863 (peptide)
chain: CARRERSIKSAGNASASA
B30: FS-3072 (peptide)
chain: CARRYRGNDSAGNASASA
B31: FS-2479 (peptide)
chain: CAPRRRARSLAGNASASA
B32: HC73 (peptide)
chain: CATTPCEGSWAGNASASA
B33: HC633 (peptide)
chain: CATGTYVYNHAGNASASA
B34: FS-1771 (peptide)
chain: CARRARDMSSAGNASASA
B35: HC668 (peptide)
chain: CAADGMVSKGAGNASASA
B36: FS-1517 (peptide)
chain: CADPMLEKRSAGNASASA
B37: FS-1129 (peptide)
chain: CAGSQWEKRSAGNASASA
B38: FS-178 (peptide)
chain: CAMLSPEKRSAGNASASA
B39: FS-1115 (peptide)
chain: CADQEREKRSAGNASASA
B40: FS-1323 (peptide)
chain: CAFIGREKRSAGNASASA
B41: FS-2225 (peptide)
chain: CARQDRSKGTAGNASASA
B42: FS-1494 (peptide)
chain: CATLDRSKRNAGNASASA
B43: FS-98 (peptide)
chain: CATLDREKRSAGNASASA

Molecular target: furin, P09958
Sequence (P09958 whole entry): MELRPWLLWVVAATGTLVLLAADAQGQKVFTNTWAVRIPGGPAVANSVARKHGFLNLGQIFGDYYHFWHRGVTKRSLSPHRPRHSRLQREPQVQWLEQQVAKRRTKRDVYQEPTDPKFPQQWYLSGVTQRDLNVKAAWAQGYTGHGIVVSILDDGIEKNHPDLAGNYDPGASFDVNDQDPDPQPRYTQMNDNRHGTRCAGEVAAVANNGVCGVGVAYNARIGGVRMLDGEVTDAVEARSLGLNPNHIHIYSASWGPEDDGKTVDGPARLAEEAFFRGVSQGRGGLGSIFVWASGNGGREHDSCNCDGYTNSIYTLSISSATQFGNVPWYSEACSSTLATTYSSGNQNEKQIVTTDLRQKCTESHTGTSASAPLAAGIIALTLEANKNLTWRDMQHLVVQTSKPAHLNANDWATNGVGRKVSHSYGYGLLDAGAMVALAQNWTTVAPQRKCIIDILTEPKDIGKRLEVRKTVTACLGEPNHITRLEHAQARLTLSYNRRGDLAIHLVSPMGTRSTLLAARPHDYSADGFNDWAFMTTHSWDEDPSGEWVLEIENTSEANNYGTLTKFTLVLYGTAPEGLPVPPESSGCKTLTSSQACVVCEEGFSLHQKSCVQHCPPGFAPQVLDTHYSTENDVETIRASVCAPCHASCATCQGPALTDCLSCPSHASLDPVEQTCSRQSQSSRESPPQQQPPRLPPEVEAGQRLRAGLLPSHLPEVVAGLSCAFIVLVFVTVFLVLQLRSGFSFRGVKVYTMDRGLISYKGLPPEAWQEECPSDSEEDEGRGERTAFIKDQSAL
Assay: furin cleavage Z-score vs untreated control; higher = more cleavage, active = 3.5 or more, inactive = 1 or less, 8 variable residues between constant flanks
Method in brief: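 The cleavage Z-score is the log read count relative to furin-free reactions, lowess-adjusted and scaled by median absolute deviation. Counts came from sequencing DNA released from bead-bound 8-mer peptide–cDNA fusions after digestion with purified furin for 7.5, 15 or 30 min.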
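Also: purified furin at 1:10 enzyme:substrate in 50 mM HEPES pH 7.5.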

Sequence | furin cleavage Z-score (7.5 min) | furin cleavage Z-score (15 min) | furin cleavage Z-score (30 min)
B1 | 1.21 | -0.109 (inactive) | 0.831 (inactive)
B2 | -1.27 (inactive) | -0.0644 (inactive) | 0.75 (inactive)
B3 | -0.717 (inactive) | 2.59 | 0.688 (inactive)
B4 | 0.318 (inactive) | 1.09 | 0.395 (inactive)
B5 | 0.169 (inactive) | -0.616 (inactive) | -1.12 (inactive)
B6 | -1.32 (inactive) | -1.97 (inactive) | 0.0887 (inactive)
B7 | -1.62 (inactive) | -0.428 (inactive) | -0.272 (inactive)
B8 | -0.409 (inactive) | -0.564 (inactive) | 0.88 (inactive)
B9 | -0.00522 (inactive) | -0.149 (inactive) | -0.982 (inactive)
B10 | -0.794 (inactive) | -0.454 (inactive) | -0.791 (inactive)
B11 | -0.897 (inactive) | -0.415 (inactive) | -1.15 (inactive)
B12 | 9.61 (active) | 11.3 (active) | 9.49 (active)
B13 | 12.5 (active) | 11.7 (active) | 9.21 (active)
B14 | 14.1 (active) | 15 (active) | 10.8 (active)
B15 | 0.967 (inactive) | 1.75 | 0.234 (inactive)
B16 | 13.1 (active) | 13 (active) | 10.2 (active)
B17 | -0.201 (inactive) | -0.175 (inactive) | -0.45 (inactive)
B18 | 0.374 (inactive) | -0.595 (inactive) | 0.318 (inactive)
B19 | -0.565 (inactive) | 1.19 | 2.01
B20 | 9.88 (active) | 7.62 (active) | 6.73 (active)
B21 | -0.328 (inactive) | 0.731 (inactive) | 0.7 (inactive)
B22 | -0.0202 (inactive) | -1.22 (inactive) | 0.0435 (inactive)

Sequence | furin cleavage Z-score (7.5 min) | furin cleavage Z-score (15 min) | furin cleavage Z-score (30 min)
B23 | -0.888 (inactive) | 1.4 | -0.00883 (inactive)
B24 | -0.151 (inactive) | -0.288 (inactive) | -1.62 (inactive)
B25 | -0.871 (inactive) | -1.2 (inactive) | 0.343 (inactive)
B26 | 9.64 (active) | 8.93 (active) | 6.98 (active)
B27 | 8.31 (active) | 9.52 (active) | 8.33 (active)
B28 | -0.388 (inactive) | 2.12 | 2.35
B29 | 3.74 (active) | 6.21 (active) | 7 (active)
B30 | -0.0765 (inactive) | -0.858 (inactive) | -0.417 (inactive)
B31 | 10.9 (active) | 12.2 (active) | 10.3 (active)
B32 | 0.057 (inactive) | 0.658 (inactive) | 0.0884 (inactive)
B33 | -0.127 (inactive) | -1.41 (inactive) | -0.282 (inactive)
B34 | 2.38 | 4.53 (active) | 4.22 (active)
B35 | 0.272 (inactive) | 0.596 (inactive) | -0.245 (inactive)
B36 | -0.771 (inactive) | -0.469 (inactive) | 0.309 (inactive)
B37 | 1.1 | -0.464 (inactive) | -0.295 (inactive)
B38 | 0.073 (inactive) | -0.325 (inactive) | 0.835 (inactive)
B39 | 2.32 | 3.5 (active) | 5.3 (active)
B40 | 12 (active) | 10.8 (active) | 9.06 (active)
B41 | 0.0348 (inactive) | -0.0846 (inactive) | -0.182 (inactive)
B42 | 10.9 (active) | 11.2 (active) | 9.22 (active)
B43 | 9.65 (active) | 10.6 (active) | 9.73 (active)
